# Results reported in PubChem BioAssay AID620 (Sanford-Burnham Center for Chemical Genomics, 2007).
# Hit rate of the full screen: of about 87,000 compounds, about 360 (0.41%) were called active. The full list was thinned out, with actives kept by preference. Values without a mark were called inactive. Cut-off read from the data, not from the text of the source: active = cytotoxicity above about 50%; inactive = the rest.
# Assay: HT1080 cell viability loss – fluorescence readout (AID 620);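 note: cells exposed to compound overnight then 4 h with Alamar Blue; 0% = vehicle DMSO and 100% = killing control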
# Conditions: at 10 µM, stronger effect = higher value
row,Structure (SMILES),cytotoxicity
1,O=C(COc1ncnc2ccccc12)NC1CCS(=O)(=O)C1 (stereo unspecified),0.3%
2,COc1ccc(C2=NOC(C(=O)NC(C)C)C2)cc1 (stereo unspecified),-5.6%
3,CC(C)CCOc1ccc(C(=O)O)cc1,-1.4%
4,Cn1c(=O)c2c(nc(NCCc3ccccc3)n2Cc2ccc(F)cc2)n(C)c1=O,0.4%
5,Cc1ccc2nc3sc(C(=O)N4CCOCC4)c(N)c3cc2c1,55.8% (active)
6,Cc1cccc(OCC(=O)NCCN2CCOCC2)c1,5.4%
7,O=S(=O)(c1ccc2c(c1)C(=NO)c1cc(S(=O)(=O)N3CCCCC3)ccc1-2)N1CCCCC1,102% (active)
8,Cc1c(C(=O)N2CCOCC2)[nH]c2c1C(=O)CC(c1ccc(Cl)cc1)C2 (stereo unspecified),5.8%
9,CCOC(=O)CSCC(=O)Nc1ccc(S(=O)(=O)N2CCCCC2)cc1,6.7%
10,Cc1ccc(-c2nc(CS(=O)CC(=O)NC3CCC(C)CC3)c(C)o2)cc1 (stereo unspecified),-9.8%
11,O=C(Cn1c(CC(=O)N2CCCC2)nc2ccccc21)NCc1ccccc1,3%
12,CCCS(=O)(=O)C(=C(Nc1ccc(OC)cc1)Nc1ccc(OC)cc1)S(=O)(=O)CCC,7.4%
13,COc1cc(C(=O)Nc2cccc3cccnc23)cc(OC)c1OC,5.4%
14,Cc1cc(C)c(NC(=O)c2ccc(S(=O)(=O)N3CCOCC3)cc2)c(C)c1,-5.9%
15,O=C(NCC(c1cccs1)N1CCOCC1)c1ccc(Cl)s1 (stereo unspecified),62.9% (active)
16,Cc1nnc(N2C(=O)C(O)=C(C(=O)c3ccco3)C2c2ccc(C(C)C)cc2)s1 (stereo unspecified),-3.4%
17,CCOC(=O)c1[nH]c(C)c(C(=O)NCc2ccc(C)cc2)c1C,-8.9%
18,O=C(C1CCC(CNc2c(N3CCCCC3)c(=O)c2=O)CC1)N1CCCCC1 (stereo unspecified),-4.8%
19,CCCn1c(=N)c(C(=O)NC2CCCC2)cc2c(=O)n3cccc(C)c3nc21,9.1%
20,O=C(Nc1ccc(N2CCOCC2)c(Cl)c1)c1ccc(Br)o1,51.4% (active)
21,CC(CN1c2ccccc2Sc2ccccc21)N(C)C (stereo unspecified),11.7%
22,COc1ccc(C(N)=O)cc1N,2.5%
23,CCSc1nccc(-c2nn(-c3ccc(C)cc3)ccc2=O)n1,29%
24,CCc1ccc2[nH]cc(C(=O)N3CCCCCC3)c(=O)c2c1,-11%

row,Structure (SMILES),cytotoxicity
1,Cc1cc(C)nc(N2CCN(c3nc(C)nc4c3oc3ccccc34)CC2)n1,-3.6%
2,O=C1NC(c2ccccc2)=C(c2nc3ccccc3s2)C(c2ccc(F)cc2)N1 (stereo unspecified),-3.1%
3,O=C(CCc1nc(-c2ccccc2)no1)NCc1ccco1,6.9%
4,COc1ccccc1NC(=O)c1oc2ccccc2c1NC(=O)c1cc(OC)c(OC)c(OC)c1,50% (active)
5,CCOc1ccc(CSC2=NCCN2)cc1Cl,12.8%
6,Cc1nnc2sc(-c3cc4ccccc4o3)nn12,0.8%
7,O=C(NCc1ccccc1)C1CCN(S(=O)(=O)N2CCCCCC2)CC1,-5.9%
8,N#CC(c1ccc(Cl)cc1)c1ccc2c(C(F)(F)F)cc(C(F)(F)F)nc2n1 (stereo unspecified),51.3% (active)
9,COc1ccc(C2=NOC(C(=O)NCc3ccc(F)cc3)C2)cc1 (stereo unspecified),7%
10,Brc1ccc(-c2cn3cccnc3n2)cc1,9.4%
11,Cc1ccccc1-c1nc(CN2CCCC(C(=O)NCc3cccnc3)C2)c(C)o1 (stereo unspecified),-7.7%
12,O=C(CNC(=O)c1ccc(Br)o1)Nc1cccc(-c2cnc3ccccc3n2)c1,-7.7%
13,CCOc1ccccc1C(=O)N1CCOCC1,-16.5%
14,Cc1cc(C)c(C)c(S(=O)(=O)NCc2ccco2)c1C,24.4%
15,CC1CCCCN1C(=O)CSc1ccc(-c2ccc(F)cc2)nn1 (stereo unspecified),-10.9%
16,CN1CCN(C2=C(Cl)C(=O)C(c3cnc(N4CCCCC4)s3)=C(Cl)C2=O)CC1,37.1%
17,CCOc1ccc(-c2nnc3n2N=C(c2ccc(OC)cc2)CS3)cc1,11.5%
18,O=C(CSCCc1ccccn1)Nc1ccccn1,3.4%
19,COc1ccccc1C(=O)N1CCN(c2cccc(C(F)(F)F)c2)CC1,58.7% (active)
20,COc1ccc(-n2nnnc2S(=O)(=O)Cc2ccc(C(=O)O)cc2)cc1,11.4%
21,CC(C)(C)N1CC(c2nc3ccccc3n2Cc2ccccc2)CC1=O (stereo unspecified),-14.8%
22,O=C1C2ON(c3ccc(Br)cc3)C(c3cccnc3)C2C(=O)N1C1CCCCC1 (stereo unspecified),1.2%
23,CCCCOC(=O)Cn1c(=N)n(CCN2CCOCC2)c2ccccc21,-3.2%
24,O=C1CN(C(=O)c2ccccc2)c2ccccc2N1,1.9%

row,Structure (SMILES),cytotoxicity
1,COc1ccc(OC)c(S(=O)(=O)n2nc(-c3ccccc3)cc2N)c1,-6.1%
2,Nc1ccc(-c2nc3ccccc3[nH]2)cc1,-3.5%
3,Cc1cc(C)cc(OC(=O)N2CCOCC2)c1,3.6%
4,O=c1ccc(Cc2ccccn2)n[nH]1,-6.4%
5,CCCOC(=O)c1[nH]c2c(c1C)C(=O)CC(c1cccs1)C2 (stereo unspecified),66.7% (active)
6,CCCOc1ccc(Br)cc1/C=N/O,-13%
7,COc1ccc(C(=O)Nc2nc3ccccc3[nH]2)cc1OC,0.5%
8,Cc1ccc(C(=O)N2c3ccccc3N(Cc3ccccc3)C(=O)C2(C)C)cc1,-12.6%
9,c1ccc(-c2nc3ccccc3nc2N2CCOCC2)cc1,19.1%
10,COc1ccc(N(CC(=O)Nc2cc(C)ccc2OC)S(=O)(=O)c2c(C)noc2C)cc1,-2.6%
11,Cc1ccc2c(c1)c1c3n2CCCNC3CCC1 (stereo unspecified),-1.3%
12,COc1ccc(NS(=O)(=O)c2cc(C(=O)O)ccc2C)cc1,-2.1%
13,O=C(NCCN1CCN(c2ccccc2F)CC1)C1CC(=O)N(C2CCCC2)C1 (stereo unspecified),7%
14,CC(C)(C)c1csc(NC(=O)Cn2c(=O)oc3ccccc32)n1,-6.8%
15,CC(C(=O)N=c1sc2ccccc2n1C)N1C(=O)C2CC=CCC2C1=O (stereo unspecified),-11%
16,Fc1ccc(C2C3=C(Nc4ncnn42)c2ccccc2OC3c2ccncc2)cc1 (stereo unspecified),14.5%
17,Cc1cc(C)c2nc(SCC(=O)N3CC(=O)Nc4ccccc43)c(C#N)cc2c1,70.8% (active)
18,O=c1cc(N2CCN(Cc3ccccc3)CC2)[nH]c(=O)n1-c1cccc(C(F)(F)F)c1,12.7%
19,COc1cc(C(=O)N2CCN(c3cc(Cl)ccc3Cl)CC2)cc(OC)c1OC,66% (active)
20,CCN(CC)c1ccc(NC(=O)c2c(OC)cccc2OC)c(C)c1,-1.4%
21,COc1ccc(CCNS(=O)(=O)c2ccc(N3CCCC3=O)cc2)cc1,-12.5%
22,NC(=O)C(c1ccccc1)C1CCCCC1 (stereo unspecified),5.9%
23,COc1ccc(C)cc1NC(=O)CNC(=O)Cn1ccc2ccccc2c1=O,7.1%
24,Cc1cccc(N2CCN(C(=O)c3ccc(CS(=O)(=O)c4ccccc4C)o3)CC2C)c1 (stereo unspecified),51.2% (active)

row,Structure (SMILES),cytotoxicity
1,COc1ccc(N2CCN(Cc3nc4c(c(=O)n(C)c(=O)n4C)n3CCc3ccccc3)CC2)cc1,0.1%
2,Cc1ccc(S(=O)(=O)N2C(=S)SCC2(C)C)cc1,14.3%
3,CC(=O)c1cn(CC(=O)Nc2ccccc2C)c2ccccc12,-1.9%
4,COc1ccc(NC(=O)Cn2nnc(-c3ccccc3NC(=O)c3cccs3)n2)cc1,-14.1%
5,CC(=O)c1ccc(NC(=O)CSc2nc3nc(C)cc(C)n3n2)cc1,-1.8%
6,OCCc1ccc(-c2ccc(Cl)cc2)o1,0.4%
7,Cc1[nH]c(=O)[nH]c(=O)c1S(=O)(=O)N1c2ccc(F)cc2CCC1C (stereo unspecified),-0.4%
8,COc1ccc(Cl)cc1NS(=O)(=O)c1ccc(S(=O)(=O)N2CCCC2)cc1,-1.1%
9,COC(=O)c1ccccc1S(=O)(=O)Nc1ccc(OC)nc1,13%
10,CN=C1SC(CC(=O)Nc2sc3c(c2C#N)CCCC3)C(=O)N1C (stereo unspecified),1.2%
11,COc1ccccc1/C=N/n1c(C)nnc1-n1nc(C)cc1C,9.8%
12,O=C(NC(Cc1ccc2c(c1)OCO2)C(=O)N1CCCC1C(=O)O)c1ccccc1 (stereo unspecified),3.5%
13,COc1ccc(S(=O)(=O)Nc2cc3c4c(oc3c3ccccc23)CC(C)(C)CC4=O)cc1,-13.5%
14,COc1ccc(C2C3=C(Nc4ncnn42)c2ccccc2CC3)cc1OC (stereo unspecified),-2.9%
15,CC1=CC(=O)C=C(C)C1=NOS(=O)(=O)c1ccccc1,51.3% (active)
16,Cc1ccccc1NS(=O)(=O)c1ccc(N2CCCC2=O)cc1,56.7% (active)
17,Cn1c(=O)[nH]c(=O)c2c1nc(CN1CCN(c3ccccc3F)CC1)n2CC(N)=O,-7.3%
18,Cc1cc(C)c(C#N)c(SCC(=O)Nc2ccc3c(c2)OCO3)n1,-1.7%
19,CCOC(=O)C1CCCN(C(=O)C2CCN(S(=O)(=O)c3cnc[nH]3)CC2)C1 (stereo unspecified),3.9%
20,Cc1ccc(NC(=O)CN2CCCCCC2)c(Br)c1,-14.9%
21,CCOC(=O)c1ccccc1NS(=O)(=O)c1ccc(OCC)cc1,55.2% (active)
22,O=C(CCn1c(=O)sc2ccccc21)NCCN1CCOCC1,4.4%
23,CCCC[C@@H]1C[C@H]1C(NC(=O)c1ccc(C(F)(F)F)cc1)c1ccc(C(=O)OC)cc1 (stereo partly specified),-11.3%
24,O=C1c2ccccc2C(=O)c2c1oc(C(F)(F)F)c2C(=O)c1ccccc1,-1.6%
